# Shown are actives, neighbours in structure and some others; about 21% of the full set was active somewhere.
# TDP1 cell CPT = DT40-hTDP1 cell growth loss with CPT | chicken DT40 Tdp1-/-;hTDP1 cells + 20 nM CPT, ATP luminescence, 48 h | AID 686979 | Potency, µM (series often up to 46.2 µM), hits mostly inhibitors | 12% of 420,000 active; also: nearly all actives have a fitted effect of over 55% in size
#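 Chicken DT40 Tdp1-/- cells stably complemented with human TDP1 were seeded at 400 cells/well in medium containing 20 nM camptothecin, exposed to pin-transferred compounds, and grown at 37 °C for at least 48 hr. Viability was read as ATP luminescence.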
# IL-1B inflam inh = inhibitors of inflammasome signaling (IL-1 beta secretion); THP-1 LPS/ATP IL-1B secretion, AlphaLISA, 16 h; stronger effect = lower value; activity change, % at 57.5 µM; 4.7% of 360,000 active; AID 743279; in the data active = activity change below about -50%; inconclusive = mostly about -30% to -49%
#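 THP-1 cells pretreated 1 hr with compounds (up to 57.5 uM final), then stimulated with LPS (250 ng/mL final) plus ATP (1.25 mM final); secreted IL-1B measured by AlphaLISA after 16 hr, decreased signal indicating inhibition.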
# DT40 TDP1 no CPT = qHTS for Inhibitors of human tyrosyl-DNA phosphodiesterase 1 (TDP1): qHTS in cells in absence of CPT; AID 686978, 2013; DT40 Tdp1-/- hTDP1 cells, no CPT, ATP luminescence, 48 h; Potency, µM (top dose mostly 46.2 µM), most hits filed as inhibitors; 15% of 420,000 active; also: nearly all actives have a fitted effect of over 55% in size
#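 Chicken DT40 Tdp1-/- cells stably complemented with human TDP1 were seeded at 400 cells/well with DMSO in place of 20 nM camptothecin. After compound pinning, cells grew at least 48 hr at 37 °C; viability read by CellTiter-Glo luminescence.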
# ELG1 DNA repair = inhibitors of ELG1-dependent DNA repair in HEK293T cells. AID 504467. 2.3% of 330,000 active. HEK293T ELG1-luciferase reporter, luminescence, 16 h; DNA damage induced by 5-fluorouridine. Potency, µM (doses to about 46.1 µM), usual class: inhibitors; also: nearly all actives have a fitted effect of over 55% in size
#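 Luminescence from the luciferase reporter, measured 30 min after ONE-Glo reagent at room temperature, was the read-out. Beforehand, 2,000 cells per well were exposed for 16 hr at 37 °C to 5-fluorouridine together with compound or vehicle.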
# RORg inh = blocks mouse ROR gamma transcriptional activity; P51450; Drosophila S2 Gal4-RORgamma UAS-luciferase reporter, 20 h; Potency, µM (doses to about 53.6 µM), hits mostly inhibitors; 5.4% of 310,000 active; AID 2551; also: nearly all actives have a fitted effect of over 60% in size
# Target sequence (P51450 whole entry, looked up, the tested form may be a part): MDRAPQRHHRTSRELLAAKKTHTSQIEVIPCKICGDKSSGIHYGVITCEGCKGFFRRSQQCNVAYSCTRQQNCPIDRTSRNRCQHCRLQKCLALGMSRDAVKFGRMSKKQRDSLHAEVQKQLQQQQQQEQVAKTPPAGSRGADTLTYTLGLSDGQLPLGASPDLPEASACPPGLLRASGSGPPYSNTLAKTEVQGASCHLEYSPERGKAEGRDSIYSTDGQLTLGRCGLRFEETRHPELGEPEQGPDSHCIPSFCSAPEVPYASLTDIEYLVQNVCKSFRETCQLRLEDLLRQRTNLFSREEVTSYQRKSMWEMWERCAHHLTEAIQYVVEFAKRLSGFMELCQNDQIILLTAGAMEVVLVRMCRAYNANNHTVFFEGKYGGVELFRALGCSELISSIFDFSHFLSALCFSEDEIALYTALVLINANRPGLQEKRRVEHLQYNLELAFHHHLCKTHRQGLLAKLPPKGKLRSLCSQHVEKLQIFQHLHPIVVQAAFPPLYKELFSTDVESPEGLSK
#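 Luciferase reporter read in Schneider cells carrying Gal4-RORγ (mouse) and UAS-Photinus luciferase; cells given compound 1 h before 700 uM copper sulfate induction, then incubated 20 h at ambient temperature.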
# Gal4-VP16 FLuc = counter-screen for ROR gamma inhibitors: Gal4-VP16 reporter; Drosophila S2 Gal4-VP16 UAS-luciferase, luminescence, 20 h; Potency, µM (highest dose often 53.6 µM), most hits filed as inhibitors; 3.5% of 310,000 active; AID 2546;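 also: Gal4-VP16 expression switched on by copper sulfate through the metallothionein promoter; nearly all actives have a fitted effect of over 50% in size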
# A number is an active result; 0 = inactive; ? = inconclusive; - = not tested or not shown; [ ] = dose if it differs, or a comment. Unless noted, calls follow the shape of the dose curve; as a rule, active = well fitted curve in the direction sought with a large enough effect; inconclusive = small, poorly fitted or top-dose-only effect, or another doubt; inactive = no such curve, though single readings can be large; an effect the other way counts as inactive or inconclusive.
SMILES,TDP1 cell CPT,IL-1B inflam inh,DT40 TDP1 no CPT,ELG1 DNA repair,RORg inh,Gal4-VP16 FLuc
CCOC(=O)c1c(NC(=S)Nc2ccc(OCC)cc2)sc2c1CCN(C)C2,0,0,0,?,0,0
CN(CC(=O)Nc1ccc(Cl)c(C(F)(F)F)c1)C(=O)CCCc1nc2ccccc2c(=O)[nH]1,11.6µM,0,11.6µM,11.2µM,-,-
Cc1c(N2C(=O)CSC2c2ccc([N+](=O)[O-])cc2)c(=O)n(-c2ccccc2)n1C (stereo not given),?,0,0,0,0,0
CC(O)CNc1nc2sc3c(c2c(=O)n1Cc1ccco1)CCCCC3 (stereo not given),0,0,?,?,0,0
CCn1cc(C(=O)NCc2ccco2)c(=O)c2cc(F)c(N3CCN(C(=O)c4ccco4)CC3)cc21,21µM,?,?,?,0,0
O=C1[C@@H]2C[C@@H]3C[C@H]1C[C@@](O)(C3)C2,-,-,-,-,0,0
Cc1nnc(C)n1/N=C/c1ccccn1,0,0,0,0,0,0
CC(/C=N\NC(=O)c1cccnc1)c1ccccc1 (stereo not given),0,0,0,-,-,-
COc1ccc2cc3cc(C(=O)Nc4ccccc4N4CCN(C)CC4)oc3nc2c1,4.6µM,-96,4.6µM,0,0,0
CCOC(=O)c1sc(NC(=O)c2nc3ncccn3n2)c(C(=O)OC(C)C)c1C,0,-,0,-,-,-
COC(=O)[C@@]12C[C@@H](CC(=O)NCC3CCCCC3)C(=O)N(Cc3ccc4c(c3)OCO4)C1=CCC(C)(C)C2,?,-54,?,-,-,-
CCCn1c(N)c(N(CCOC)C(=O)c2ccccc2F)c(=O)[nH]c1=O,0,0,0,0,0,0
CC1CCN(c2ccc(NC(=O)C3CCCN3S(=O)(=O)c3ccc(F)cc3)cc2)CC1 (stereo not given),18µM,?,4.1µM,0,-,-
CC(=O)N1CCN(c2nc3c(C)ccc(Cl)c3s2)CC1,0,-,?,-,-,-
COC(=O)c1cccc(NC(=S)NCc2ccc(F)cc2)c1,0,0,?,0,10µM,?
Cc1ccccc1OCCn1c(=N)n(C(C)C)c2ccccc21,8.2µM,-,6.5µM,-,-,-
C=CCNC(=O)/C(C#N)=C/c1c(N(Cc2ccccc2)Cc2ccccc2)nc2ccccn2c1=O,?,-53.1,?,13µM,0,0
O=C(CCl)Nc1ccc2c(c1)OCO2,13µM,-97,?,0,18µM,0[10 µM]
Cc1ccccc1C(=O)OCc1nnc(-c2ccc(Cl)cc2)o1,0,0,0,?,0,0
COC(C/C=C/C(=O)[C@H](C)OCc1ccccc1)OC,5.2µM,0,7.3µM,-,-,-
COc1cccc(-c2csc(N3CCN(C(=O)Nc4ccccc4OC)CC3)n2)c1,0,0,0,0,0,0
CC[n+]1ccc(C)c2cc(P(=O)(c3ccccc3)c3ccccc3)ccc21,0,0,?,0,0,0
CCN1CCc2c(sc(NC(=O)Cc3ccccc3)c2C(=O)OC)C1,11.6µM,?,?,0,0,0
O=C(Oc1cccc2cccnc12)c1ccc(N2C(=O)C3C4CCC(C4)C3C2=O)cc1 (stereo not given),0.52µM,-95,1µM,0,2.8µM,5µM
OC(CC1CC12c1ccccc1-c1ncccc12)(c1ccccc1)c1ccccc1 (stereo not given),?,?,16µM,0,?,0
SMILES,TDP1 cell CPT,IL-1B inflam inh,DT40 TDP1 no CPT,ELG1 DNA repair,RORg inh,Gal4-VP16 FLuc
COCC(=O)N1CCC2(CC1)CN(Cc1ccccc1OC)C2,0,-,?,-,0,0
c1ccc(-c2nn3c(-c4ccccc4)nnc3o2)cc1,?,-51,?,-,-,-
Cn1c(C(=O)N[C@@H](C(=O)O)c2ccccc2)cc2cc(F)ccc21,0,0,0,0,0,0
CN(C)CCCN(C(=O)c1ccc([N+](=O)[O-])o1)c1nc2cc3c(cc2s1)OCO3,18.4µM,0,?,0,12.6µM,?
CN(C)c1ccc(CNC(=O)CCc2ccc(S(=O)(=O)N3CCCCCC3)cc2)cc1,?,-64,15µM,0,-,-
CCOC(=O)C1(Cc2ccccc2C)CCCN(C(=O)CCc2cccnc2)C1 (stereo not given),16µM,0,?,0,0,?
Cn1c(COc2ccc(Cl)cc2)nnc1SCc1ncc(-c2ccccc2)o1,?,0,16.4µM,0,0,0
Cc1ccc2c(c1)c1c(c(=O)n(Cc3ccccc3)c(=O)n1CC(=O)NCc1ccccc1Cl)n2C,0,-,0,-,-,-
CCOC(=O)c1c(-c2ccc(C)cc2)csc1NC(=O)c1cc(=O)c2cc(Cl)ccc2o1,0,-,4.61µM,-,-,-
C=CCNC(=O)c1cn(CC)c2cc(N3CCN(C(=O)c4ccco4)CC3)c(F)cc2c1=O,23µM,0,15µM,0,0,0
CC(=O)N1CCCc2cc(S(=O)(=O)N3CCCC3)ccc21,0,0,0,?,0,0
C=CCn1c(C)cc(C(=O)Cn2ncc(Cl)c(Cl)c2=O)c1C,5.8µM,-102.4,4.11µM,?,?,?
COc1ccc(C(=O)NCC(=O)OCc2ccc(Cl)cc2Cl)cc1OC,0,0,0,0,-,-
COc1cc(NC(=O)C2CCN(C(=O)c3sc4nc[nH]c(=O)c4c3C)CC2)cc(OC)c1OC,0,-,0,-,-,-
COC(=O)c1c(-c2cccc(C)c2)csc1NC(=O)C1CCCO1 (stereo not given),?,0,18.4µM,0,?,0
CC(C)(C)OC(=O)NCc1ccc(CNC(=O)c2nc[nH]c2C(=O)N2CCc3ccccc3C2)cc1,?,0,18µM,?,-,-
CC(C)Cn1c(=O)c2ccccc2n2c(CCC(=O)NCc3ccccc3Cl)nnc12,0,-,0,-,-,-
CC(CCc1ccccc1)NC(=O)C1CCCN(C(=O)c2cc3sccc3n2C)C1 (stereo not given),18.4µM,0,14.6µM,?,?,0
COc1ccc(NC(=O)C2(C)CCN2Cc2ccc(C(C)C)cc2)cc1OC (stereo not given),18.4µM,0,23.1µM,-,-,-
CCOc1ccc(NC2=NC(C(=O)NCc3ccccc3)CC(=O)N2)cc1 (stereo not given),0,0,0,0,0,0
CC(CNC(=O)CN(C)CC(=O)Nc1ccccc1Br)c1ccccc1 (stereo not given),0,0,0,0,-,-
CCOC(=O)/C(N)=C/c1ncc(C(F)(F)F)cc1Cl,0,0,0,?,?,?

# Screening data as filed in PubChem BioAssay.
